The supplement of paper PMC10849652
About 8,800 targets were measured; listed, in parts, are those with a hit and a random draw of the rest. About 0.5% of all pairs of compound and target were hits.

Tests used:
Test in all cases: log2 fold change, soluble protein after heating vs DMSO (PISA); higher = thermal stabilisation; K562 lysate, 10 uM; active = over 0.2 and 3.5 SD of the protein, either way, in both replicates (recomputed)
[1] = compound: C#Cc1cccc(Nc2ncnc3cc(OCCOC)c(OCCOC)cc23)c1 [erlotinib]
Method in brief: (§1)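 Pellets of K562 cells were dounce-homogenised in PBS pH 7.4 with 1 mM MgCl2, and the crude extract was held at 1 mg/mL protein for a 30 min treatment with 10 μM compound. Aliquots were heated for 3 min over 48°C-58°C and pooled before NP-40 was added to 0.5% at 4°C. The supernatant from 21,000xg for 90 min was quantified by TMTpro 16plex LC-MS/MS with channel sums equalised. Values are reported from duplicates as log-two fold change in thermal stability relative to solvent controls.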

[2] = compound: C/C(=N\NC(=O)C1=CC(=CC=C1)S(=O)(=O)N2CCOCC2)/C3=C(C=CC(=C3)Cl)O
Method in brief: as §1

[3] = compound: C1=CC(=CC=C1C2=NC3=C(N2)C=C(C=C3)C(=O)N)OC4=CC=C(C=C4)Cl
Method in brief: as §1

[4] = compound: C1=CC2=C(C=CC(=C2)/C=C\3/C(=O)NC(=NCC4=CC=CS4)S3)N=C1
Method in brief: as §1

[5] = compound: C1=CC2=NC=CN=C2C=C1/C=C/3\C(=O)NC(=O)S3
Method in brief: as §1

[6] = compound: C1=CC=C(C=C1)C2=NC(=C(N2)C3=CC=NC=C3)C4=CC(=C(C=C4)Cl)O
Method in brief: as §1

[7] = compound: C1=CC=C2C(=C1)C3=NNC4=CC=CC(=C43)C2=O
Method in brief: as §1

[8] = compound: C1CCN(C1)C(=O)NC2=CC=CC(=C2)NC3=NC=C(C(=N3)NCCC4=CN=CN4)Br
Method in brief: as §1

[9] = compound: C1CN(CCC1(CC2=CC=C(C=C2)Cl)N)C3=NC=NC4=C3C=CN4
Method in brief: as §1

[10] = compound: C1COCCN1CCN2C3=CC=CC=C3N=C2NC(=O)C4=CC(=CC=C4)[N+](=O)[O-] [IRAK-1-4 Inhibitor I]
Method in brief: as §1

Measured: log2 fold change

GAPDH (UniProt P04406)
Sequence of UniProt P04406 (P04406 whole entry, looked up): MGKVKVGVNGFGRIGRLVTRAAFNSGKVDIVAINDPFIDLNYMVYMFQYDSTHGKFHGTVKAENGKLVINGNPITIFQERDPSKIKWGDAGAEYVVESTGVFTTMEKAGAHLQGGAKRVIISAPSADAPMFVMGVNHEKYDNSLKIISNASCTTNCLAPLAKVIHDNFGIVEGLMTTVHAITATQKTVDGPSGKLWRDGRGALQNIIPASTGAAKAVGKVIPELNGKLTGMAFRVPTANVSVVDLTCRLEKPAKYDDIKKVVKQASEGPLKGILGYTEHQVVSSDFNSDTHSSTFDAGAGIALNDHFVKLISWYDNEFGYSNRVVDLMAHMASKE
inactive: [1] -0.007 | [2] -0.032 | [3] 0.031 | [4] 0.006 | [5] -0.006 | [6] -0.005 | [7] 0.028 | [8] 0.027 | [9] -0.034 | [10] 0.003

GABPB1 isoform 3 (UniProt Q06547)
inactive: [1] -0.03 | [2] -0.042 | [3] -0.051 | [4] 0.016 | [5] 0.045 | [6] -0.048 | [7] -0.035 | [8] -0.032 | [9] 0.084 | [10] 0.078

ELAVL1 isoform 2 (UniProt Q15717)
inactive: [1] 0.047 | [2] 0.008 | [3] 0.019 | [4] 0.025 | [5] -0.017 | [6] 0.001 | [7] -0.069 | [8] -0.027 | [9] 0.036 | [10] -0.051

ELF2 (UniProt Q15723)
Sequence of UniProt Q15723 (Q15723 whole entry, looked up): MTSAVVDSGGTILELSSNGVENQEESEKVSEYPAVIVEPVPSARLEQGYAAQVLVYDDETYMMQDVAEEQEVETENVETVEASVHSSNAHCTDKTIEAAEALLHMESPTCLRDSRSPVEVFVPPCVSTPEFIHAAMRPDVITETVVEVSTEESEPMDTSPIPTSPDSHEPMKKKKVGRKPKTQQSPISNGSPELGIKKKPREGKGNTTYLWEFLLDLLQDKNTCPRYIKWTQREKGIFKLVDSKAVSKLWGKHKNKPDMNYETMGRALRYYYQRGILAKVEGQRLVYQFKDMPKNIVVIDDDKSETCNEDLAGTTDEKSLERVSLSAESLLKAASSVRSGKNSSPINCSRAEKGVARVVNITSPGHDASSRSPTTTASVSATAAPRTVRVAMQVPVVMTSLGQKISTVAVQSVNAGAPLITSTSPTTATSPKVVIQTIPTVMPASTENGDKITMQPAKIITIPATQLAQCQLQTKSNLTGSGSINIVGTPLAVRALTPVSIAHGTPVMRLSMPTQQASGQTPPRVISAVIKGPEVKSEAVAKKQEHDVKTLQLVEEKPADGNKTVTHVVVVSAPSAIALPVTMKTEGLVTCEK
inactive: [1] 0.023 | [2] -0.136 | [3] 0.059 | [4] -0.068 | [5] 0.07 | [6] -0.036 | [7] -0.056 | [8] 0.009 | [9] -0.022 | [10] -0.01

EXOC2 (UniProt Q96KP1)
inactive: [1] 0.011 | [2] -0.008 | [3] -0.028 | [4] 0.049 | [5] -0.008 | [6] -0.001 | [7] -0.042 | [8] -0.018 | [9] 0.016 | [10] 0.009

EEF1AKMT4 (UniProt P0DPD7)
inactive: [1] 0.057 | [2] 0.097 | [3] 0.073 | [4] 0.025 | [5] 0.039 | [6] -0.021 | [7] -0.081 | [8] -0.019 | [9] 0.08 | [10] 0.107

DYNC1I2 isoform 2 (UniProt Q13409)
inactive: [1] -0.012 | [2] -0.032 | [3] 0.108 | [4] -0.088 | [5] -0.127 | [6] -0.002 | [7] 0.055 | [8] 0.005 | [9] -0.006 | [10] 0.01

DUS2 (UniProt Q9NX74)
Sequence of UniProt Q9NX74 (Q9NX74 whole entry, looked up): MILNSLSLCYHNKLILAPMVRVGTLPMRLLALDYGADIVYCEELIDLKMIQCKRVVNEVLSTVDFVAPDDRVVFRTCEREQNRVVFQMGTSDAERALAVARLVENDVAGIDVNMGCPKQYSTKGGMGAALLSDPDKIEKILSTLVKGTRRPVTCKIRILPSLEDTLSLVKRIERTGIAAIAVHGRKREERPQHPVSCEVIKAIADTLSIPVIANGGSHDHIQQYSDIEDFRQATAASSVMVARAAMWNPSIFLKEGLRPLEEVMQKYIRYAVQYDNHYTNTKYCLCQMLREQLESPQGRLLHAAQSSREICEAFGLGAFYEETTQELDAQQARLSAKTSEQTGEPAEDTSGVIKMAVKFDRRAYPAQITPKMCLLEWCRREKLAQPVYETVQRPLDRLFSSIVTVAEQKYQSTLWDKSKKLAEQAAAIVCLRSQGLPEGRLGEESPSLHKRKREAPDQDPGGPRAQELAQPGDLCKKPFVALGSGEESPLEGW
inactive: [1] 0.006 | [2] 0.007 | [3] 0.017 | [4] 0.057 | [5] 0.027 | [6] 0.021 | [7] 0.033 | [8] -0.016 | [9] 0.05 | [10] -0.004

FNBP1L (UniProt Q5T0N5)
inactive: [1] 0.015 | [2] -0.018 | [3] 0.013 | [4] 0.031 | [5] 0.044 | [6] 0.066 | [7] 0 | [8] -0.012 | [9] -0.061 | [10] -0.016

FOXK1 (UniProt P85037)
inactive: [1] 0.014 | [2] -0.029 | [3] 0.038 | [4] 0.013 | [5] -0.057 | [6] -0.011 | [7] 0.007 | [8] -0.036 | [9] 0.013 | [10] -0.014

FADS1, A0A0A0MR51
inactive: [1] -0.006 | [2] -0.033 | [3] -0.008 | [4] 0.085 | [5] -0.026 | [6] -0.012 | [7] 0.05 | [8] -0.002 | [9] -0.064 | [10] -0.026

FADS3 (UniProt Q9Y5Q0)
Sequence of UniProt Q9Y5Q0 (Q9Y5Q0 whole entry, looked up): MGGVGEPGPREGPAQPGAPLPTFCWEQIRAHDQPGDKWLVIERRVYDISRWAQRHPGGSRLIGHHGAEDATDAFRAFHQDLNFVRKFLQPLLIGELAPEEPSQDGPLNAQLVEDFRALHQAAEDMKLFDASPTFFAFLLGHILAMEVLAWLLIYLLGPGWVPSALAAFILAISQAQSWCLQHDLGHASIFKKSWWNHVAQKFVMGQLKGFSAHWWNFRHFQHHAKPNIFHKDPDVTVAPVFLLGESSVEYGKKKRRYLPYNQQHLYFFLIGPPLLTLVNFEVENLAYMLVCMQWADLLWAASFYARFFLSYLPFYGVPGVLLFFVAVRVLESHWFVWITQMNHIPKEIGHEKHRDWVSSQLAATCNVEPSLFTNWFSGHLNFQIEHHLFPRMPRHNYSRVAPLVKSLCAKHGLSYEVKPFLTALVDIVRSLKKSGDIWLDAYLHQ
inactive: [1] 0.075 | [2] -0.355 | [3] -0.052 | [4] 0.118 | [5] 0.016 | [6] -0.072 | [7] -0.124 | [8] 0.109 | [9] -0.291 | [10] -0.097

EIF2B3 (UniProt Q9NR50)
inactive: [1] 0.01 | [2] 0.029 | [3] -0.019 | [4] -0.009 | [5] 0.024 | [6] 0.001 | [7] -0.003 | [8] 0.014 | [9] 0.018 | [10] -0.01

ERBIN isoform 8 (UniProt Q96RT1)
inactive: [1] 0 | [2] -0.002 | [3] -0.008 | [4] 0.044 | [5] -0.032 | [6] -0.001 | [7] -0.034 | [8] 0.007 | [9] 0.023 | [10] -0.034

FKBP1A (UniProt P62942)
inactive: [1] -0.024 | [2] 0.063 | [3] 0.015 | [4] -0.061 | [5] 0 | [6] 0.024 | [7] 0.091 | [8] -0.044 | [9] 0.062 | [10] 0.071

FAM120B (UniProt Q96EK7)
Sequence of UniProt Q96EK7 (Q96EK7 whole entry, looked up): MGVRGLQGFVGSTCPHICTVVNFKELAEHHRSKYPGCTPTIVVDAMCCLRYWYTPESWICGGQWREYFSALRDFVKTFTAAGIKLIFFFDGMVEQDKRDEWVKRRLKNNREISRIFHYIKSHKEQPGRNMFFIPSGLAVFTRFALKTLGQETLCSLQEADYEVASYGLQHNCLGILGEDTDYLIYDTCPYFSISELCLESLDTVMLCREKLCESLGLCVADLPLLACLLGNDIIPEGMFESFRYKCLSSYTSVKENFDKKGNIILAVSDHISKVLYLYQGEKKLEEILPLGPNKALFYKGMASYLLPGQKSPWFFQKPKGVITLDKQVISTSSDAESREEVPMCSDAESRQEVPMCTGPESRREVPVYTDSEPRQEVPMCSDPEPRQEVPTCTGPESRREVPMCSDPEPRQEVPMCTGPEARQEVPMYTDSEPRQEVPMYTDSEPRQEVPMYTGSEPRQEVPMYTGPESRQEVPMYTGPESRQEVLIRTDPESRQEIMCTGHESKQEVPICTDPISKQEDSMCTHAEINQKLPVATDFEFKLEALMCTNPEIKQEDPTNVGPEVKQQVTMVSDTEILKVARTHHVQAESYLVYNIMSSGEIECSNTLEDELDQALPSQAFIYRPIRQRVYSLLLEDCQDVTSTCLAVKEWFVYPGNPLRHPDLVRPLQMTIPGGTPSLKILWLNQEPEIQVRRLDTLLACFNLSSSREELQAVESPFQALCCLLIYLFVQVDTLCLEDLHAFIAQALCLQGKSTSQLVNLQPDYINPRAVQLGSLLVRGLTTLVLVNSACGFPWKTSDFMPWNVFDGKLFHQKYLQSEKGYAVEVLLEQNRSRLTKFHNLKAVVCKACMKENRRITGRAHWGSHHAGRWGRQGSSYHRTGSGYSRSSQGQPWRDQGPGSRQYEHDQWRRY
inactive: [1] 0.056 | [2] -0.032 | [3] 0.036 | [4] 0.035 | [5] 0.02 | [6] -0.004 | [7] 0.044 | [8] -0.013 | [9] 0.007 | [10] 0.009

ENSA isoform 3 (UniProt O43768)
inactive: [1] -0.034 | [2] 0.032 | [3] 0 | [4] -0.013 | [5] -0.047 | [7] 0.013 | [8] 0.006 | [9] 0.006 | [10] -0.004
active: [6] -0.459

EWSR1 isoform 5 (UniProt Q01844)
inactive: [1] -0.135 | [2] -0.037 | [3] -0.1 | [4] 0.012 | [5] 0.015 | [6] 0.037 | [7] 0.015 | [8] -0.009 | [9] -0.028 | [10] 0.018

FXR2 (UniProt P51116)
inactive: [1] 0.018 | [2] 0.026 | [3] -0.01 | [4] -0.042 | [5] 0.022 | [6] -0.029 | [7] -0.092 | [8] -0.085 | [9] 0.003 | [10] -0.075

FBXO30 (UniProt Q8TB52)
Sequence of UniProt Q8TB52 (Q8TB52 whole entry, looked up): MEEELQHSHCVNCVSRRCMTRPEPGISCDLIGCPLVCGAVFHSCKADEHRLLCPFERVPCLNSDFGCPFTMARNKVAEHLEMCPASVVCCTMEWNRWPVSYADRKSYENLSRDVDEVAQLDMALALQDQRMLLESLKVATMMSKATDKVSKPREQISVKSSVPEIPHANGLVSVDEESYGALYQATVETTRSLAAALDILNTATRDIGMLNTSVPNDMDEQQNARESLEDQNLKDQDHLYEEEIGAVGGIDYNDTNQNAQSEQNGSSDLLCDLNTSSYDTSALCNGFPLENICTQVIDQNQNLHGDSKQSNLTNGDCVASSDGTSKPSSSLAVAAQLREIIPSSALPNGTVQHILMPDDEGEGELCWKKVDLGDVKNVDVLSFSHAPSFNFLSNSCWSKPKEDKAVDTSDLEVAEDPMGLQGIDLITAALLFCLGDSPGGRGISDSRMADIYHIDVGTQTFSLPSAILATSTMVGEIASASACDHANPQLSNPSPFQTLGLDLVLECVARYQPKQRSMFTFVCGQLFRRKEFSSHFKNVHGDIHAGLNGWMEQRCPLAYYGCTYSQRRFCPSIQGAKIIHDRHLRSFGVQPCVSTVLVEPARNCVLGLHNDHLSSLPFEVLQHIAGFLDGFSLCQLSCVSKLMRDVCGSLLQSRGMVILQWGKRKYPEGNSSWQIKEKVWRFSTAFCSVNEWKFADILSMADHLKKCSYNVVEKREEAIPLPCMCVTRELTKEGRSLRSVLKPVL
inactive: [1] 0.006 | [2] -0.064 | [3] -0.031 | [4] 0.014 | [5] -0.038 | [6] -0.008 | [7] 0.042 | [8] -0.014 | [9] -0.007 | [10] -0.018

ERI1 (UniProt Q8IV48)
Sequence of UniProt Q8IV48 (Q8IV48 whole entry, looked up): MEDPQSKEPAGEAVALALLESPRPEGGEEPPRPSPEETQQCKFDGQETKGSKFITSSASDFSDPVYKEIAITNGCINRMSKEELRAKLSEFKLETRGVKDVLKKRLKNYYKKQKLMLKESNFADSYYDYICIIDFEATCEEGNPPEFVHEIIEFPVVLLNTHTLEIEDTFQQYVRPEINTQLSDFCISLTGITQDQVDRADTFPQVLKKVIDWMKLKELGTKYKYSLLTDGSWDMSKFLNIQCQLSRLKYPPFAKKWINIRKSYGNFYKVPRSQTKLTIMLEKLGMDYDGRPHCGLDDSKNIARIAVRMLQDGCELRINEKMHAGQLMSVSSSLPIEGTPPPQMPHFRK
inactive: [1] -0.015 | [2] 0.073 | [3] -0.009 | [4] 0.019 | [5] -0.028 | [6] 0.134 | [7] -0.03 | [8] -0.009 | [9] -0.036 | [10] -0.111

DSN1 (UniProt Q9H410)
inactive: [1] -0.021 | [2] 0.03 | [3] 0.037 | [4] 0.014 | [5] 0.01 | [6] -0.025 | [7] 0.032 | [8] -0.034 | [9] -0.024 | [10] 0.002

EEF1AKNMT (UniProt Q8N6R0)
inactive: [1] 0.048 | [2] 0.029 | [3] -0.02 | [4] -0.039 | [5] 0.005 | [6] 0 | [7] -0.065 | [8] 0.011 | [9] 0.053 | [10] -0.015

FYCO1 isoform 4 (UniProt Q9BQS8)
inactive: [1] 0.029 | [2] 0.026 | [3] 0.014 | [4] -0.01 | [5] -0.019 | [6] -0.006 | [7] -0.016 | [8] -0.013 | [9] 0.009 | [10] 0

DSTN (UniProt P60981)
Sequence of UniProt P60981 (P60981 whole entry, looked up): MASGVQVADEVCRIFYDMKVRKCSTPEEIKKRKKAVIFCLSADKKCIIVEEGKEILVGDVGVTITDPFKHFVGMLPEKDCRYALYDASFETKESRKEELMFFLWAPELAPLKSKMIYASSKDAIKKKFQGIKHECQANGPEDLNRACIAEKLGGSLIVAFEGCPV
inactive: [1] -0.038 | [2] -0.027 | [3] -0.007 | [4] 0.014 | [5] 0.013 | [6] 0 | [7] 0.005 | [8] -0.021 | [9] -0.012 | [10] -0.007

FIG4 (UniProt Q92562)
Sequence of UniProt Q92562 (Q92562 whole entry, looked up): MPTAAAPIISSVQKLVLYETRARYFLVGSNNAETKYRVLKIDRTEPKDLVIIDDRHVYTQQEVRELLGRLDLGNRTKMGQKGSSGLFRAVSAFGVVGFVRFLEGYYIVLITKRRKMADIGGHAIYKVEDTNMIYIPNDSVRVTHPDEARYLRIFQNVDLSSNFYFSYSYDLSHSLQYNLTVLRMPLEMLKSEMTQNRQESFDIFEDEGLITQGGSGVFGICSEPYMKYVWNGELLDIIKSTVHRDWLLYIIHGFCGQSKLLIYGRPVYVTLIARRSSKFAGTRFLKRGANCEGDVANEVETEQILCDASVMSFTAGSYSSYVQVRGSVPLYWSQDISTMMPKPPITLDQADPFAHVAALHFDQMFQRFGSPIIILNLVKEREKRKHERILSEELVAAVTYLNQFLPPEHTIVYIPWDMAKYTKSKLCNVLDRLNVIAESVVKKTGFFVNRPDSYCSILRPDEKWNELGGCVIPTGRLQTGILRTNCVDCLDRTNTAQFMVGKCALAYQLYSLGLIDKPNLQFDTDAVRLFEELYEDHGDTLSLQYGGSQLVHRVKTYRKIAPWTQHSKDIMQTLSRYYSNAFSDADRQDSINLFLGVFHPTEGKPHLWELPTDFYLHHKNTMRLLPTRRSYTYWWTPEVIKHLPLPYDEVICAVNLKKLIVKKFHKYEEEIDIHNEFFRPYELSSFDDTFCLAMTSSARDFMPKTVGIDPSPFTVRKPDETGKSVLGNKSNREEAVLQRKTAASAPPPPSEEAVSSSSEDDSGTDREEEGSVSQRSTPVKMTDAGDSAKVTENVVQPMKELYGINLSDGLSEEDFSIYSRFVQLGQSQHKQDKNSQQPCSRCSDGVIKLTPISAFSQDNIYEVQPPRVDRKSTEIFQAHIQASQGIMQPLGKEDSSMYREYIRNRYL
inactive: [1] 0.032 | [2] -0.032 | [3] -0.029 | [4] 0 | [5] 0.007 | [6] 0.064 | [7] 0.02 | [8] 0.061 | [9] -0.053 | [10] 0.003

FBXO45 (UniProt P0C2W1)
inactive: [1] 0.077 | [2] 0.016 | [3] -0.033 | [4] 0.092 | [5] -0.099 | [6] -0.126 | [7] -0.069 | [8] 0.018 | [9] 0.01 | [10] -0.043

FANCI (UniProt Q9NVI1)
inactive: [1] 0.012 | [2] -0.031 | [3] -0.056 | [4] 0.013 | [5] 0.021 | [6] -0.001 | [7] -0.051 | [8] -0.008 | [9] -0.009 | [10] 0.013

GFPT1 (UniProt Q06210)
inactive: [1] 0.031 | [2] -0.008 | [3] 0.003 | [4] 0.013 | [5] -0.008 | [6] 0.001 | [7] -0.014 | [8] -0.021 | [9] 0.008 | [10] 0.006

DYNC1I2 isoform 5 (UniProt Q13409)
inactive: [1] -0.005 | [2] 0.001 | [3] -0.001 | [4] 0.009 | [5] 0 | [6] 0.009 | [7] 0.019 | [8] -0.007 | [9] 0.016 | [10] 0.018
